Source: PubChem BioAssay (The Scripps Research Institute Molecular Screening Center)
TTR transcr act = activators of transthyretin transcription. AID 1117267. SH-SY5Y TTR promoter Gaussia luciferase, luminescence; 100% = recombinant luciferase protein wells. activation, % at 16.7 µM. 92,000 tested, 1.3% active;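 active = activation above the mean of all tested compounds plus 3 SD, cut at about 9.5% in these data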;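 also: cells exposed to compounds for one day before reading; 0% = median of all test compound wells on the plate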
TTR inh HuH7 = HuH7 TTR transcription inhibition, counter-screen; 1,100 tested, 4% active; inhibition, % at 16.7 µM; HuH7 TTR promoter-Gaussia luciferase reporter, luminescence; shares compounds with TTR transcr act;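 active = average inhibition above the solvent-only control wells' mean plus 3 SD, cut at about 15% in these data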;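 also: 0% = cells with DMSO only and 100% = cells with inhibitor control FD; inhibitors lower well luminescence so higher value means more inhibition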
TTR act confirm = confirmation of human transthyretin transcription activators. 1,100 tested, under 10 active. activation, % at 16.7 µM. shares compounds with TTR transcr act. SHSY5Y TTR promoter Gaussia luciferase, luminescence; 100% = purified Lucia enzyme wells, no cells;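 active = mean activation above a set limit taken from the earlier primary screen, cut at about 11% in these data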;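 also: 0% = DMSO-treated cells and 100% = recombinant Lucia luciferase without cells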
The depositor's hits bear a star. This excerpt belongs to a sample that is enriched for hits.

SMILES	TTR transcr act	others
COc1ccc(C(=O)N2CCCCC2c2cc(C(=O)NCc3cccnc3)no2)cc1 (configuration not stated)	-1
Cc1cc(-c2cc(-c3ccc(Cl)cc3)on2)nc(NC2CCCC2)n1	9.8*	TTR inh HuH7=-3;TTR act confirm=1
Cc1ccc(NC(=O)CSc2nnc(CN3CCOCC3)n2-c2ccccc2)cc1	-1
COC(C(=O)NC1CC1)c1ccccc1 (configuration not stated)	2
CCN(C[C@H]1N[C@@](Cc2ccccc2)(C(=O)OC)[C@H]2C(=O)N(Cc3ccccc3)C(=O)[C@@H]12)C(=O)c1ccccc1	-1
CN(C)CCN(Cc1ccccc1)C(c1cc2ccccc2o1)c1nnnn1C(C)(C)C (configuration not stated)	-1
Cc1ccc(CN2CCCCC(NC(=O)c3ccc(F)c(F)c3)C2=O)cc1 (configuration not stated)	-2
C#CCNC(=O)C[C@@H]1C(=O)N(CCc2ccc(Cl)cc2)C2=CCCCC[C@]21C(=O)OC	1
Cn1c(CNc2ccccc2F)nc2ccccc21	1
COC(=O)c1ccc(N2CCCCC2)c(NC(=O)c2ccco2)c1	0
CCOc1cc(C(=O)NC(C)CC)cc(OCC)c1OCC (configuration not stated)	-3
CSCCC(NS(=O)(=O)c1ccc(C)cc1C)C(=O)Nc1cccnc1 (configuration not stated)	1
N#CC1CCN(c2ncccc2[N+](=O)[O-])CC1	1
c1ccc2c(-c3cncc4ccccc34)cncc2c1	-2
O=C(CCC1CCN(C(=O)c2cc(C(F)(F)F)ccc2Cl)CC1)NC1CC1	17*	TTR inh HuH7=-17;TTR act confirm=0
CC(C)(C)C(=O)NNC(=O)c1cc(C(C)(C)C)nn1Cc1ccccc1	0
O=C(CSCc1ccc(C(=O)O)cc1)Nc1ccc2ccccc2c1	1
Cc1cc2nc(-c3cccc(Cl)c3)c(CC3CCCCC3)n2c(C)c1Br	2
CC(=O)C1CCC2C3CCC4=CC(=O)C=CC4(C)C3CCC12C (configuration not stated)	-1
Cc1ccc(C(=O)Nc2ccc3c(c2)CCC3)cc1	0
Cc1nn(C)c(C)c1/C=N/NC(=O)c1csc2ccccc12	-2
CC[C@H]1/C(=C/c2ccccc2)N2C(=O)C[C@H](c3ccccc3)N=C2N1C	3
CCN(CC)C(=O)CSc1ncnc2sc(-c3ccccc3)cc12	-4
COc1cc(NC(=O)COC(=O)CNC(=O)C2CCCCC2)cc(OC)c1	2
O=S1(=O)N[C@H](Cc2ccccc2)COc2cc(Br)ccc21	-2
SMILES	TTR transcr act	others
CCOC(=O)N1CCN(C(=O)C[C@@H]2C[C@]3(C(=O)OCC)CCC4=C3N(CCC4)C2=O)CC1	1
Cc1cccc(C)c1OCC(=O)NNC(=O)c1ccoc1C	7
Cc1ccc(OCc2nc(-c3ccccn3)no2)c(Br)c1	14*
C#CCN1C(=O)[C@]2(NCCc3c2[nH]c2ccc(OC)cc32)c2cc(F)ccc21	-2
COC(=O)CNC(=O)CN1C(=O)N(c2cccc(Cl)c2)C(N(O)C(=O)Nc2cccc(Cl)c2)C1(C)C (configuration not stated)	10*	TTR inh HuH7=-5;TTR act confirm=-1
O=C(Cn1cnc2ccccc2c1=O)N1CCOCC1	12*	TTR inh HuH7=-10;TTR act confirm=0
CC(=O)c1ccc(N2C(=NC(=O)COc3ccccc3)SC3CS(=O)(=O)CC32)cc1 (configuration not stated)	10*	TTR inh HuH7=-10;TTR act confirm=0
CC(Oc1cccc(Cl)c1)C(=O)NCc1ccc(S(N)(=O)=O)cc1 (configuration not stated)	0
O=C(O)CCC(=O)N1CCN(S(=O)(=O)c2cccs2)CC1	4
Cc1ccc(CN2CC=CS2(=O)=O)cc1	0
CCC(C)[C@H](NC(=O)Nc1ccccc1F)C(=O)OC (some centres not stated)	1
CCn1c(N2CCN(S(=O)(=O)c3ccc(OC)cc3)CC2)nc2ccccc21	14*	TTR inh HuH7=-12;TTR act confirm=-1
Cc1ccc(NC(=O)C(=O)N2CCCC2)cc1Cl	1
C[C@H](NC(=O)[C@H]1N2C(=O)c3ccccc3C2SC1(C)C)C(=O)N1CCC[C@H]1CO (some centres not stated)	2
CCOC(=O)[C@H]1[C@H]2COc3ccccc3[C@@H]2N2C(=O)c3cc(Cl)ccc3NC(=O)[C@@]12C	3
CC1CCN(Cc2nnnn2CCCC(=O)NCCN2CCOCC2)CC1	3
O=C(Cc1cccs1)N1CCN(S(=O)(=O)c2ccccc2)CC1	1
O=c1cc(CN(Cc2ccccc2)Cc2ccccc2)c2c(ccc3ccccc32)o1	7
CN(c1ccccc1)S(=O)(=O)c1cccc(NC(=O)CSc2nnc(C3CC3)n2C)c1	2
c1ccc2[nH]c(COCc3nc4ccccc4[nH]3)nc2c1	1
CCN(C(=O)CSc1ccc2ccccc2c1)C1CCS(=O)(=O)C1 (configuration not stated)	2
O=C(NCCc1ccccc1)OCc1cn(-c2c(F)cccc2F)nn1	1
CNC(=S)NNC(=O)c1sc(-c2cc(C)on2)nc1C	14*	TTR inh HuH7=-7;TTR act confirm=-1
Cc1ccc(N2CC(C(=O)Nc3cccnc3)CC2=O)cc1Cl (configuration not stated)	0
Cc1nc(CN(C)c2ncnc3ccc(-c4ccc5c(c4)OCO5)cc23)cs1	-1
SMILES	TTR transcr act	others
COC(=O)c1ccc2nc(-c3ccc(F)cc3)c(Cc3ccsc3)n2c1	-2
COC(=O)C1=C(C)OC(N)=C(C#N)C1c1ccccc1F (configuration not stated)	2
COc1ccc(-n2ncc3c2CC(C)(C)CC3NC(=O)C2=CC(=O)CC(C)(C)O2)cc1 (configuration not stated)	0
Oc1ccc(/C=N/NC(=S)Nc2cccnc2)cc1O	-2
Nc1cnccc1C(=O)O	10*	TTR inh HuH7=-8;TTR act confirm=1
O=C(CCCC1=NS(=O)(=O)c2ccccc2N1)OCc1ccc(Cl)cc1	-2
Cc1ccc(-c2nn(-c3ccccc3)cc2NC(=O)c2ccccc2)cc1	13*	TTR inh HuH7=1;TTR act confirm=-1
Cc1ccn2cc(-c3ccc(Br)cc3)nc2c1	-3
Cc1ccc(S(=O)(=O)N2CCCC2)cc1C(=O)N1CCN(Cc2ccccc2)CC1	-1
CCOC(=O)[C@@H]1[C@H]2COc3ccc(Br)cc3[C@@H]2N2C(=O)N(c3ccc(F)cc3)C(=O)[C@@]12C	16*	TTR inh HuH7=-34;TTR act confirm=0
Cc1ccc(/C=N/NC(=O)c2csc(C)c2)o1	23*	TTR inh HuH7=16*;TTR act confirm=-2
COc1ccccc1NC(=O)CCC(=O)c1ccc(-c2ccccc2)cc1	-3
CC(CCc1ccccc1)NC(=O)CNC(=O)c1ccccc1Br (configuration not stated)	0
